# Values joined by “and” are separate entries in the source; they are usually repeats but may differ in a detail not shown here. Equal values may be shown once. Results filed as inconclusive are left out. Entries that show only a call come without a potency. Some structures have more than one record in an assay (separate samples or runs), and their calls can disagree. Active and inactive are the calls of the source. The call rests on the fitted dose curve; in most records, active means well fitted curve in the direction sought with a large enough effect in the repeat runs; inconclusive means weak or mixed curves; inactive means no such curve, though single readings can be large; an effect the other way counts as inactive or inconclusive.
# How the values were obtained:
# [1] = qHTS RealTime-Glo MT Cell Viability Assay in HEK293 cells - 0 hour (AID 1224880); further: top concentration of the series differs between compounds; nearly all actives have a fitted effect of over 45% in size
# Outline: (§1)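 600 HEK293 cells per well, dispensed already mixed with RealTime-Glo MT reagents. Compound dosing came 5 h later. The same wells were read for luminescence at 0, 8, 16, 24, 32 and 40 h of exposure at 37 C.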
# [2] = A CellTox Green Cytotoxicity Assay to monitor cytotoxicity in HEK293 cells - 32 hour (AID 1224881); further: nearly all actives have a fitted effect of over 40% in size; further: potency means the concentration at half of the fitted maximal effect
# Outline: (§2)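 Dead-cell fluorescence measured kinetically: asymmetric cyanine dye, HEK293, 600 cells/well, 5 h settle, 23 nL cpd/DMSO, 37 C, reads 0–40 h every 8 h.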
# [3] = A CellTox Green Cytotoxicity Assay to monitor cytotoxicity in HepG2 cells - 0 hour (AID 1224882); further: nearly all actives have a fitted effect of over 35% in size; further: potency means the concentration at half of the fitted maximal effect
# Outline: (§3)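 First, HepG2 cells (600/well) mixed with reagent were plated; second, after 5 h at 37 C they received compounds via pintool; third, fluorescence was measured at 0 h through 40 h at 8 h intervals.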
# [4] = A CellTox Green Cytotoxicity Assay to monitor cytotoxicity in HepG2 cells - 32 hour (AID 1224883); further: nearly all actives have a fitted effect of over 50% in size; further: potency means the concentration at half of the fitted maximal effect
# Outline: as §3
# [5] = qHTS RealTime-Glo MT Cell Viability Assay in HepG2 cells - 16 hour (AID 1224885); further: nearly all actives have a fitted effect of over 50% in size
# Outline: (§4)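 Cell number in HepG2 cultures estimated from NanoLuc luminescence generated by metabolic reduction of a prosubstrate by living cells. The homogeneous, nonlytic format allowed repeated reads at 0, 8, 16, 24, 32 and 40 h of compound exposure.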
# [6] = qHTS RealTime-Glo MT Cell Viability Assay in HEK293 cells - 24 hour (AID 1224886); further: nearly all actives have a fitted effect of over 50% in size; further: potency means the concentration at half of the fitted maximal effect
# Outline: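 Homogeneous bioluminescent viability format in HEK293 cells (600 cells/well). Following 5 h at 37 C/5% CO2, 23 nL compound was pintooled; the signal was measured repeatedly during 40 h incubation.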
# [7] = qHTS RealTime-Glo MT Cell Viability Assay in HEK293 cells - 8 hour (AID 1224887); further: nearly all actives have a fitted effect of over 50% in size; further: potency means the concentration at half of the fitted maximal effect
# Outline: as §1
# [8] = qHTS RealTime-Glo MT Cell Viability Assay in HepG2 cells - 0 hour (AID 1224889); further: nearly all actives have a fitted effect of over 50% in size; further: potency means the concentration at half of the fitted maximal effect
# Outline: as §4
# [9] = A CellTox Green Cytotoxicity Assay to monitor cytotoxicity in HEK293 cells - 8 hour (AID 1224884); further: nearly all actives have a fitted effect of over 35% in size; further: potency means the concentration at half of the fitted maximal effect
# Outline: as §2
# [10] = A CellTox Green Cytotoxicity Assay to monitor cytotoxicity in HEK293 cells - 16 hour (AID 1224888); further: nearly all actives have a fitted effect of over 35% in size; further: potency means the concentration at half of the fitted maximal effect
# Outline: as §2
SMILES,Potency [1],Potency [2],Potency [3],Potency [4],Potency [5],Potency [6],Potency [7],Potency [8],Potency [9],Potency [10]
CCOP(=S)(OCC)Oc1nc(Cl)c(Cl)cc1Cl,inactive,39 µM (active) and inactive,inactive,inactive,inactive,21.9 µM (active) and inactive,19.5 µM (active) and inactive,inactive,–,–
COCCOCCO,inactive,inactive,inactive,–,inactive,inactive,inactive,inactive,inactive,inactive
CN1C[C@H](CNC(=O)OCc2ccccc2)C[C@@H]2c3cccc4c3c(cn4C)C[C@H]21,inactive,inactive,inactive,26.8 µM (active),–,21.3 µM (active),–,inactive,inactive,inactive
C(=NC1CCCCC1)=NC1CCCCC1,inactive,19.6 µM (active) and 24.5 µM (active),inactive,11 µM (active) and 12.3 µM (active),–,19.6 µM (active) and 19.5 µM (active),–,inactive,inactive,–
O=C(NC(=O)c1c(F)cccc1F)Nc1cc(Cl)c(Oc2ncc(C(F)(F)F)cc2Cl)c(Cl)c1,inactive,inactive,inactive,inactive,–,–,inactive,inactive,inactive,inactive
CCOS(C)(=O)=O,inactive,inactive,inactive,–,inactive,inactive,inactive,inactive,inactive,inactive
CS/C(C)=N/OC(=O)N(C)SN(C)C(=O)O/N=C(\C)SC,inactive,54.9 µM (active),inactive,54.9 µM (active),–,49 µM (active),43.6 µM (active),inactive,–,–
O=Cc1ccc(Cl)cc1Cl,inactive,inactive,inactive,–,inactive,inactive,inactive,inactive,inactive,inactive
O=C(Nc1ccccc1)Nc1ccnc(Cl)c1,inactive,inactive,inactive,–,inactive,19.5 µM (active),–,–,inactive,inactive
CCCCC(O)(Cn1cncn1)c1ccc(Cl)cc1Cl (stereo not drawn),inactive,54.9 µM (active),inactive,48.9 µM (active),–,43.6 µM (active),43.6 µM (active),24.5 µM (active),–,–
CC1Sc2c(C(=O)O)c(=O)c3cc(F)c(N4CCNCC4)cc3n21 (stereo not drawn),inactive,inactive,inactive,–,inactive,inactive,inactive,inactive,inactive,inactive
N#C/C(N)=C(/N)C#N,inactive,inactive,inactive,–,inactive,inactive,inactive,inactive,inactive,inactive
CC(C)N(CCC(C(N)=O)(c1ccccc1)c1ccccn1)C(C)C (stereo not drawn),inactive,inactive,inactive,–,inactive,inactive,inactive,inactive,inactive,inactive
ClCC(Br)CBr (stereo not drawn),inactive,inactive,inactive,–,inactive,inactive,inactive,inactive,inactive,inactive
CCCCNP(N)(N)=S,inactive,inactive,inactive,–,inactive,inactive,inactive,inactive,inactive,inactive
COCC(C)N(C(=O)CCl)c1c(C)csc1C (stereo not drawn),inactive,inactive,inactive,–,inactive,inactive,inactive,inactive,inactive,inactive
COc1nn(C(=O)NS(=O)(=O)c2ccccc2OC(F)(F)F)c(=O)n1C,inactive,20 µM (active),39.9 µM (active),–,inactive,inactive,inactive,inactive,31.7 µM (active),22.4 µM (active)
CC1C(=O)C[C@]2(C(C)C)C[C@H]12 (stereo partly drawn),inactive,inactive,inactive,–,inactive,inactive,inactive,inactive,inactive,inactive
O=[N+]([O-])c1ccccc1CCl,inactive,inactive,inactive,–,inactive,inactive,inactive,inactive,inactive,inactive
O=C(CBr)Nc1ccc(Cl)cc1C(=O)c1ccccc1F,inactive,inactive,inactive,–,inactive,inactive,inactive,inactive,inactive,inactive
c1ccc(C2CC2)c(OCC2=NCCN2)c1,inactive,inactive,inactive,–,inactive,inactive,inactive,inactive,inactive,inactive

SMILES,Potency [1],Potency [2],Potency [3],Potency [4],Potency [5],Potency [6],Potency [7],Potency [8],Potency [9],Potency [10]
[CH3][Sn]([CH3])([Cl])[Cl],inactive,inactive,–,–,inactive,–,inactive,inactive,inactive,inactive
O=NN1CCNCC1,inactive,inactive,–,inactive,inactive,inactive,inactive,inactive,inactive,inactive
Cn1sc(Cl)cc1=O,inactive,inactive,–,inactive,inactive,inactive,inactive,inactive,inactive,inactive
CCCCOC(=O)c1ccccc1C(=O)OCc1ccccc1,inactive,inactive,inactive,–,inactive,–,–,inactive,inactive,inactive
C=CCC1([C@H](C)CCC)C(=O)NC(=O)NC1=O,inactive,inactive,–,–,inactive,inactive,inactive,inactive,inactive,inactive
CC(Cl)C(C)Cl (stereo not drawn),inactive,inactive,–,inactive,inactive,inactive,inactive,inactive,inactive,inactive
O=C1NCN(c2ccccc2)C12CCN(CCCOc1ccc(F)cc1)CC2,inactive,inactive,inactive,–,inactive,–,inactive,inactive,inactive,inactive
C=COC(C)=O,inactive,inactive,–,inactive,inactive,inactive,inactive,inactive,inactive,–
CCCCCCC#N,inactive,inactive,–,inactive,inactive,inactive,inactive,inactive,inactive,inactive
CCCN(CC1CC1)c1c([N+](=O)[O-])cc(C(F)(F)F)cc1[N+](=O)[O-],inactive,inactive,–,inactive,inactive,inactive,–,inactive,–,inactive
Cc1cc(=O)[nH]o1,inactive,inactive,–,–,inactive,inactive,inactive,inactive,inactive,inactive
CCOC(=O)C(Cl)C(C)=O (stereo not drawn),inactive,inactive,inactive,–,inactive,inactive,inactive,inactive,–,inactive
Oc1ccc(Cl)c(Cl)c1Cl,inactive,inactive,inactive,–,inactive,–,inactive,inactive,inactive,inactive
Cn1cc[n+](C)c1 (tested in a mixture with another compound),inactive,inactive,–,inactive,inactive,inactive,inactive,inactive,inactive,inactive
CCOC(=O)[C@]1(c2ccccc2)Oc2ccccc2[C@@H]1N,inactive,inactive,inactive,–,inactive,–,inactive,inactive,inactive,inactive
COc1nn(CSP(=S)(OC)OC)c(=O)s1,inactive,inactive,–,–,inactive,inactive,inactive,inactive,inactive,inactive
C=CCOC(C)=O,inactive,inactive,–,inactive,inactive,inactive,inactive,12.1 µM (active),inactive,inactive
BrCCCCBr,inactive,inactive,–,inactive,inactive,inactive,inactive,inactive,inactive,inactive
CC1(C)[C@H](C=C(Cl)Cl)[C@@H]1C(=O)O[C@@H](C#N)c1cccc(Oc2ccccc2)c1,inactive,inactive,–,inactive,inactive,inactive,inactive,inactive,inactive,inactive
CCC(COC(=O)c1cc(OC)c(OC)c(OC)c1)(c1ccccc1)N(C)C (stereo not drawn),inactive,inactive,–,inactive,inactive,–,26.8 µM (active),inactive,inactive,inactive
